# Measured values reported in the antibiotic and cytotoxicity screens of Wong et al. (2023).
# The campaign covered roughly 39,000 compounds. About 500 (1.3%) were called active. Only a selection was taken, and actives are over-represented in it overall.
# Test system: S. aureus RN4220
# Assay: growth inhibition call (relative growth <= 0.2)
# Settings: 50 µM
row,SMILES,growth inhibition call
1,CCC(C)CCCCC(=O)NC(CCN)C(=O)NC(C(=O)NC(CCN)C(=O)NC1CCNC(=O)C(C(C)O)NC(=O)C(CCN)NC(=O)C(CCN)NC(=O)C(CC(C)C)NC(=O)C(Cc2ccccc2)NC(=O)C(CCN)NC1=O)C(C)O.O=S(=O)(O)O (centres undefined),active
2,Cc1cc2nc(C(=O)NC[C@H]3CCCS(=O)(=O)C3)cc(-c3ccccc3Cl)c2c(C)c1-c1ccncc1,inactive
3,CO[C@@H]1[C@@H](O[C@@H]2O[C@H](C)[C@@H](O[C@H]3C[C@@](C)(O)[C@@H](OC(=O)CC(C)C)[C@H](C)O3)[C@H](N(C)C)[C@H]2O)[C@@H](CC=O)C[C@@H](C)[C@@H](O)/C=C/C=C/CC(C)OC(=O)C[C@H]1OC(C)=O (some centres undefined),inactive
4,C[C@H]1CN([C@@H](C)CO)C(=O)c2cccc(NS(=O)(=O)c3cn(C)cn3)c2O[C@H]1CN(C)S(=O)(=O)c1ccccc1,inactive
5,C[C@H]1CCCCO[C@H](CN(C)S(=O)(=O)c2ccc(F)cc2)[C@@H](C)CN([C@@H](C)CO)C(=O)c2cc(NS(C)(=O)=O)ccc2O1,inactive
6,C[N+]1(C)C[C@H](O)[C@H](C(=O)O)C1,inactive
7,C[C@@H]1CCCCO[C@H](CN(C)C)[C@H](C)CN([C@@H](C)CO)C(=O)c2cc(NC(=O)CCCN(C)C)ccc2O1,inactive
8,C[C@H]1CN([C@@H](C)CO)C(=O)c2cccc(NC(=O)Nc3ccc(C(F)(F)F)cc3)c2O[C@@H]1CN(C)CC1CCCCC1,inactive
9,C[C@H](CO)N1C[C@H](C)[C@@H](CN(C)Cc2ccc(C(F)(F)F)cc2)OCCCC[C@H](C)Oc2ccc(NC(=O)c3ccncc3)cc2C1=O,inactive
10,CC(C)CC#Cc1cnc2c(c1)C(=O)N([C@@H](C)CO)C[C@H](C)[C@@H](CN(C)C(=O)CCN1CCCCC1)O2,inactive
11,Cn1nnnc1SCC1=C(C(=O)[O-])N2C(=O)C(NC(=O)C(O)c3ccccc3)C2SC1.[Na+] (centres undefined),active
12,O=C(Nc1cc(Cl)ccc1Cl)c1cc(Cl)ccc1NS(=O)(=O)c1ccc(Cl)c([N+](=O)[O-])c1,active
13,C[C@H]1CN([C@@H](C)CO)C(=O)c2cc(NC(=O)Nc3cccc4ccccc34)ccc2O[C@H]1CN(C)C(=O)Nc1ccccc1,inactive
14,CC(C)[C@@H](O)C[C@@H](C)O[C@@H]1O[C@H](CO[C@@H]2OC[C@](O)(CO)[C@H]2O)[C@@H](O)[C@H](O)[C@H]1O,inactive
15,CC1(C)S[C@@H]2[C@H](NC(=O)C3(N)CCCCC3)C(=O)N2[C@H]1C(=O)O,active
16,C[C@H]1CN([C@@H](C)CO)C(=O)c2cc(NS(C)(=O)=O)ccc2O[C@H]1CN(C)S(=O)(=O)c1ccccc1,inactive
17,NCCOB(c1ccccc1)c1ccccc1,inactive
18,C[C@@H]1CCCCO[C@@H](CN(C)Cc2ccncc2)[C@@H](C)CN([C@H](C)CO)C(=O)c2cc(NC(=O)Nc3ccc(F)cc3)ccc2O1,inactive
19,Cc1noc(C)c1NC(=O)N(C)C[C@@H]1OCCCC[C@@H](C)Oc2ccc(NC(=O)CCC(F)(F)F)cc2C(=O)N([C@H](C)CO)C[C@@H]1C,inactive
20,COc1cc(OC)cc(-c2ccc(-c3ccc([C@H]4CC(=O)C[C@@H](c5ccccc5)C45C(=O)OC(C)(C)OC5=O)cc3)cc2OC)c1,inactive
21,C[C@H]1CCCCO[C@H](CN(C)C(=O)CCC(F)(F)F)[C@@H](C)CN([C@@H](C)CO)C(=O)c2cc(NC(=O)Cc3ccccc3)ccc2O1,inactive
22,CC(C)(C)[S@](=O)N1Cc2cc(C(=O)NCc3ccccc3F)nc(-c3cccc(-c4ccncc4)c3)c2[C@@H]1CCO,inactive
23,C[C@@H]1CN([C@H](C)CO)C(=O)c2cccc(NS(C)(=O)=O)c2O[C@@H]1CN(C)S(=O)(=O)c1ccc(F)cc1,inactive

row,SMILES,growth inhibition call
1,C[C@H]1O[C@@H](OC[C@H]2O[C@@H](OC[C@]3(C)[C@H]4CC[C@@]5(C)[C@H](CC[C@H]6C7=CC(C)(C)CC[C@]7(C(=O)O)CC[C@@]65C)[C@@]4(C)CC[C@@H]3O)[C@@H](O)[C@@H](O)[C@@H]2O)[C@@H](O)[C@@H](O)[C@@H]1O,inactive
2,COc1cccc2c1C(=O)c1c(O)c3c(c(O)c1C2=O)CC(O)(C(=O)CO)CC3OC1CC(N)C(O)C(C)O1.Cl (centres undefined),inactive
3,O=C(O)CC[C@H]1CCCCN1,inactive
4,CN[C@H]1[C@@H](O[C@H]2[C@@H](O[C@H]3[C@@H](O)[C@@H](O)[C@@H](NC(=N)N)[C@@H](O)[C@@H]3NC(=N)N)O[C@@H](C)[C@@]2(O)C=O)O[C@@H](CO)[C@@H](O)[C@@H]1O.CN[C@H]1[C@@H](O[C@H]2[C@@H](O[C@H]3[C@@H](O)[C@@H](O)[C@@H](NC(=N)N)[C@@H](O)[C@@H]3NC(=N)N)O[C@@H](C)[C@@]2(O)C=O)O[C@@H](CO)[C@@H](O)[C@@H]1O.O=S(=O)(O)O.O=S(=O)(O)O.O=S(=O)(O)O,inactive
5,COc1ccc(C[C@H](N)C(=O)N[C@H]2[C@@H](O)[C@@H](n3cnc4c(N(C)C)ncnc43)O[C@@H]2CO)cc1,active
6,CC(C)NC(=O)N(C)C[C@@H]1Oc2ccc(NS(=O)(=O)c3cccs3)cc2CC(=O)N([C@@H](C)CO)C[C@@H]1C,inactive
7,CN(Cc1ccccc1)C(=O)[C@H](Cc1ccc2ccccc2c1)NC(=O)[C@@H]1CCCN1C(=O)Nc1ccccc1[N+](=O)[O-],inactive
8,CON=C(C(=O)NC1C(=O)N2C(C(=O)[O-])=C(CSc3nc(=O)c([O-])nn3C)CSC12)c1csc(N)n1.O.O.O.[Na+].[Na+] (centres undefined),inactive
9,O=C(CN1CCOCC1)N[C@H]1CC[C@@H](CCNC(=O)C2CCCCC2)O[C@H]1CO,inactive
10,CNC[C@H]1Oc2ccc(NS(=O)(=O)c3cn(C)cn3)cc2CC(=O)N([C@H](C)CO)C[C@@H]1C,inactive
11,Cc1ccc(S(=O)(=O)Nc2ccc3c(c2)CC(=O)N([C@@H](C)CO)C[C@@H](C)[C@@H](CN(C)C(=O)Nc2ccc(C(F)(F)F)cc2)O3)cc1,inactive
12,Cc1ccc(C(=O)N(CCCN)[C@@H](c2oc3cc(Cl)ccc3c(=O)c2Cc2ccccc2)C(C)C)cc1,inactive
13,C[C@H](CO)N1C[C@H](C)[C@@H](CN(C)C(=O)NC2CCCCC2)OCCCC[C@H](C)Oc2ccc(NC(=O)c3ccncc3)cc2C1=O,inactive
14,CC(=O)c1c(O)c(C)c(O)c2c1OC1=CC(=O)C(C(C)=O)C(=O)C12C (centres undefined),active
15,COc1ccc(NC(=O)N(C)C[C@H]2OCCCC[C@H](C)Oc3ccc(NS(=O)(=O)c4ccc(F)cc4)cc3C(=O)N([C@@H](C)CO)C[C@H]2C)cc1,inactive
16,CC(=O)Oc1ccccc1C(=O)Nc1ncc([N+](=O)[O-])s1,active
17,O=C(CCCCCCC(=O)Nc1ccccc1O)N/N=C/[C@H](O)[C@@H](O)[C@@H](O)[C@H](O)C(=O)O,inactive
18,O=C(C[C@@H]1CC[C@H]2[C@@H](COC[C@@H](O)CN2C(=O)Nc2cccc(Cl)c2)O1)NCCCN1CCOCC1,active
19,C[C@@H]1CN([C@H](C)CO)C(=O)CCCn2cc(nn2)CO[C@H]1CN(C)S(C)(=O)=O,inactive
20,C[C@H]1CN([C@@H](C)CO)S(=O)(=O)c2ccc(C#CC(C)(C)O)cc2O[C@H]1CN(C)Cc1ccc(F)cc1,inactive
21,CC(=CC(=O)OCCCCCCCCC(=O)O)CC1OCC(CC2OC2C(C)C(C)O)C(O)C1O (centres undefined),active
22,COCC(=O)N1CC[C@]2(CC1)CN([C@H](CO)c1c2c2ccc(cc2n1C)OC)C(=O)Cc1ccccc1,inactive
23,COc1ccc(C#Cc2ccc3c(c2)O[C@H](CN(C)C(=O)c2ccccn2)[C@H](C)CN([C@@H](C)CO)S3(=O)=O)cc1,inactive

row,SMILES,growth inhibition call
1,O=C(C[C@H]1CC[C@H]2[C@@H](COC[C@H](O)CN2C(=O)Nc2ccc(C(F)(F)F)cc2)O1)NCc1ccncn1,inactive
2,C[C@H](O)C#Cc1ccc2c(c1)O[C@H](CN(C)C(=O)c1ccccc1)[C@@H](C)CN([C@H](C)CO)S2(=O)=O,inactive
3,COc1ccc(CN(C)C[C@@H]2OCCCC[C@H](C)Oc3ccc(NS(=O)(=O)c4cccs4)cc3C(=O)N([C@@H](C)CO)C[C@H]2C)cc1,inactive
4,C[C@@H]1CCCCO[C@H](CN(C)S(=O)(=O)c2cn(C)cn2)[C@H](C)CN([C@@H](C)CO)C(=O)c2cc(NS(=O)(=O)c3ccc(F)cc3)ccc2O1,inactive
5,CCn1cc(C(=O)O)c(=O)c2cc(F)c(N3CCNCC3)nc21,inactive
6,Cc1noc(C)c1S(=O)(=O)N(C)C[C@@H]1Oc2ccc(NS(=O)(=O)c3ccc(Cl)cc3)cc2CC(=O)N([C@H](C)CO)C[C@H]1C,inactive
7,NCC[C@H]1CC[C@@H](NC(=O)Nc2ccc(F)cc2)[C@@H](CO)O1,inactive
8,COc1ccc(NC(=O)N(C)C[C@H]2Oc3c(NC(=O)c4cnccn4)cccc3C(=O)N([C@@H](C)CO)C[C@@H]2C)cc1,inactive
9,CC(C)=CCC[C@]1(C)[C@@H](CC=C(C)C)C[C@]2(CC=C(C)C)C(=O)C(CC=C(C)C)=C(O)[C@@]1(C(=O)C(C)C)C2=O,active
10,CC(=O)O,inactive
11,CN(C)C(=O)C[C@@H]1CC[C@@H](NC(=O)C2CC2)[C@@H](CO)O1,inactive
12,C/C(=C\C(=O)OCCCCCCCCC(=O)O)C[C@@H]1OC[C@H](C[C@@H]2O[C@H]2[C@@H](C)[C@H](C)O)[C@@H](O)[C@H]1O,inactive
13,Cc1noc(C)c1S(=O)(=O)N(C)C[C@H]1OCCCC[C@@H](C)Oc2ccc(NS(C)(=O)=O)cc2C(=O)N([C@@H](C)CO)C[C@H]1C,inactive
14,CC(C)NC(=O)N(C)C[C@@H]1Oc2c(NS(=O)(=O)c3ccc(F)cc3)cccc2C(=O)N([C@H](C)CO)C[C@H]1C,inactive
15,COc1ccc(S(=O)(=O)N(C)C[C@@H]2Oc3ccc(NS(=O)(=O)c4cccs4)cc3CC(=O)N([C@@H](C)CO)C[C@H]2C)cc1,inactive
16,CCCC#Cc1ccc2c(c1)O[C@@H](CN(C)C(=O)c1cnccn1)[C@@H](C)CN([C@@H](C)CO)S2(=O)=O,inactive
17,Cc1ccc(N(c2ccc(C)cc2)c2cccnc2)cc1,active
18,Cc1noc(C)c1S(=O)(=O)Nc1ccc2c(c1)CC(=O)N([C@@H](C)CO)C[C@H](C)[C@H](CN(C)S(=O)(=O)c1cn(C)cn1)O2,inactive
19,COC(=O)[C@@H]1CC(=O)O[C@H](C)C/C=C/C=C/[C@H](O)[C@H](C)C[C@H](CC=O)[C@H](O[C@H]2O[C@H](C)[C@@H](O[C@H]3C[C@@](C)(O)[C@@H](OC(=O)CC(C)C)[C@H](C)O3)[C@H](N(C)C)[C@H]2O)[C@H]1OC,active
20,Cc1noc(C)c1NC(=O)N(C)C[C@H]1OCCCC[C@@H](C)Oc2ccc(NC(=O)CCC(F)(F)F)cc2C(=O)N([C@@H](C)CO)C[C@@H]1C,inactive
21,C[C@@H]1CCCCO[C@@H](CN(C)C(=O)Nc2ccc3c(c2)OCO3)[C@@H](C)CN([C@@H](C)CO)C(=O)c2cc(NC(=O)Nc3ccc(F)cc3)ccc2O1,inactive
22,O=C(N[C@@H](c1cccnc1)c1ccc2c(c1)OCO2)C1CCN(CCOc2ccc(Cl)cc2Cl)CC1,active
23,CN(C)CC(=O)N[C@H]1C=C[C@H](CC(=O)O)O[C@H]1CO,inactive
